SUMO Mot1 rescue – blocks SUMOylation pathway, rescuing yeast Mot1-301 growth; S. cerevisiae Mot1-301 growth rescue, ATP luminescence, 38.5C; percent above DMSO median, 100 means doubled; growth rescue, % at 18.8 µM; 1% of 320,000 active; AID 2716;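 active = every valid replicate shows activation above 250% relative to neutral control wells; inactive = the rest, any valid replicate at or below 250%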;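 note: OY570 slx delta 5 strain wells were the positive control but not used for scaling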
VLA-4 inh – inhibition in a human VLA-4 binding assay | 0.2% of 330,000 active | VLA-4 expressing cells, ligand binding flow cytometry | P13612 | inhibition, % (about 7 µM as worked out from the volumes in the protocol); in the data active = inhibition above about 50%
Efflux pump mplx – antifungal efflux pump inhibition, Nile Red retention | S. cerevisiae Candida pump triplex | inhibition, % at 10 µM | 0.44% of 330,000 active;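 active = plate passing quality check with inhibition over a set limit, or well fluorescence over plate mean plus 4 SD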;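 note: Nile Red retained in pooled yeast measured as flow cytometry median fluorescence; 0% = buffer negative control and 100% = Enniatin B positive control; higher means more Nile Red kept so more efflux inhibition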
AHR act – activates the human aryl hydrocarbon receptor. activation, % at 5 µM. AHR-responsive luciferase reporter cells, luminescence. P35869. 2.5% of 320,000 active; in the data active = activation above about 47%;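 note: 0% = vehicle wells and 100% = reference agonist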
ALR H2O2 inh – inhibitors of human sulfhydryl oxidase ALR; AID 485317; inhibition, % (test concentration not listed); 3.8% of 290,000 active; purified ALR, DTT oxidation, H2O2 HRP-luminol luminescence;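 active = mean replicate inhibition above about 79%, with every replicate also reaching it, limit read from the data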
Bfl-1 A1 inh – inhibitors of the anti-apoptotic protein A1, read as caspase activation | caspase activation, % (concentration not given with the values) | MEF A1-2A-BIM cells, Caspase-Glo 3/7 luminescence, 3 h; percent of clofoctol response, vehicle zero | 0.066% of 330,000 active;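 active = over half of replicate activation scores above 10%, or exactly half above 10 with the replicate mean above 10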
AHR act confirm – human AHR activation, confirmation. shares compounds with AHR act. human cells, AHR-responsive luciferase reporter, luminescence. AID 2845. 87% of 2,300 active. activation, % at 9 µM; in the data active = activation above about 49%;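 note: HepG2 hepatoma cells carrying a DRE-driven firefly luciferase reporter; 0% = vehicle wells and 100% = reference agonist wells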
PXR act counter – PXR activation, counter-screen for AHR activators; shares compounds with AHR act; cell-based PXR reporter, luciferase luminescence; activation, % at 11.6 µM; 88% of 2,300 active; AID 434939; in the data active = activation above about 11%;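 note: human hepatoma DPX-2 cells expressing full-length human PXR; 0% = DMSO and 100% = reference agonist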
* = called active by the depositor; x = no result shown. Hits are enriched below; roughly 7.2% of the tested compounds scored in any of these assays.

SMILES	SUMO Mot1 rescue	VLA-4 inh	Efflux pump mplx	AHR act	ALR H2O2 inh	Bfl-1 A1 inh	AHR act confirm	PXR act counter
CCOC(=O)CC(NC(=O)Cn1nnc(-c2ccccc2Cl)n1)c1ccc(OC)cc1 (centres undefined)	3.7	37.8	0.1	-1.2	-6.1	-0.1	x	x
CSc1nc(C(=O)N2CCCC(Nc3ccc(C)c(C)c3)C2)cs1 (centres undefined)	-24.3	11.7	0.0	108.4*	98.4*	0.4	75.3*	119.4*
O=C(c1ccccn1)N1N=C2/C(=C/c3ccccc3)CCCC2C1c1ccccc1 (centres undefined)	400.0*	12.9	0.2	111.7*	-15.3	0.4	108.4*	65.5*
COc1ccc(/C=C/C(=O)NC(=S)NNC(=O)c2cccs2)cc1	-14.9	11.3	0.2	93.8*	7.1	-1.0	36.2	5.3
Cc1ccc(-c2nc3ccccn3c2NCc2ccc3c(c2)OCO3)cc1	0.8	-1.9	0.2	108.8*	55.1	-6.6	78.9*	84.5*
O=C(Nc1ccccc1)N1CCC(c2ccccc2)C1 (centres undefined)	21.8	0.6	0.0	-3.0	-3.0	-1.2	x	x
S=C(N/N=C/c1ccccc1Cl)Nc1cccc(Cl)c1Cl	-7.2	7.0	0.1	118.5*	5.1	-0.8	102.8*	30.3*
O=C(Nc1ccccc1C(=O)N/N=C/c1ccco1)c1ccc(Cl)cc1	-8.3	0.1	0.0	86.5*	16.5	-5.2	94.1*	29.9*
CC(Cc1c[nH]c2ccccc12)C(=O)N1CCN(c2ccccc2F)CC1 (centres undefined)	12.4	0.0	-0.2	5.7	x	0.6	x	x
O=C(Nc1ccc(F)c(F)c1)c1oc2ccccc2c1NC(=O)C1CCCO1 (centres undefined)	24.3	1.6	-0.1	81.3*	x	-0.1	134.9*	23.6*
CC1(C)Cc2c(sc3c2c(=N)n(Cc2ccco2)c(=O)n3Cc2ccccc2)CO1	-30.7	-3.1	0.0	0.9	-8.9	1.1	x	x
CCCCNC(=O)COC(=O)c1ccc(F)cc1Cl	18.7	24.4	0.0	3.3	-1.1	-0.4	x	x
CCOC(=O)c1csc(NC(=O)CC2CCCC2)n1	-5.8	-5.9	0.0	0.1	21.5	-0.4	x	x
N/C(=N\OC(=O)c1ccc(Cl)c(Cl)c1)c1cccnc1	341.6	-5.0	0.1	79.8*	-7.0	-5.0	79.6*	13.8*
CN(C)Cc1c(C(=O)N/N=C/CCc2ccccc2)nnn1-c1nonc1N	-21.9	7.1	0.0	-3.9	x	0.5	x	x
CCc1ccc2oc(-c3cc(N=Cc4cccc(OC)c4O)ccc3O)nc2c1	1.0	-28.4	0.3	124.6*	-3.0	-7.5	113.2*	8.7
O=C(Nc1nccs1)c1ccc(-c2ccc(Cl)cc2)o1	34.9	-10.0	-0.1	83.8*	5.5	-3.9	37.4	25.8*
COc1ccc(CN2C(=O)CCCc3ccccc32)cc1	-1.1	-4.4	0.0	1.7	x	-0.9	x	x
COc1ccccc1-c1sc2cc3c(cc2c1C#CC1(O)CCCCC1)OCO3	26.5	-6.8	-0.3	103.3*	-1.3	-0.7	100.9*	313.9*
COc1cccc(NC(=O)Nc2cccc(C(=O)O)c2)c1	-3.9	8.2	-0.1	-3.0	-2.1	0.9	x	x
O=C(Nc1cccc(NC(=O)c2ccco2)c1)c1ccccc1	-8.0	-5.6	-0.1	19.6	-10.9	1.1	x	x
Cc1ccc(C(=O)N2CCCC(Nc3ccc(C)c(C)c3)C2)c(=O)[nH]1 (centres undefined)	-6.6	-2.3	-0.1	2.4	-0.2	0.4	x	x
O=C(O)c1cc(S(=O)(=O)N2CCN(S(=O)(=O)c3ccc4ccccc4c3)CC2)ccc1Br	-3.4	8.9	0.2	-0.7	15.6	-0.4	x	x
O=C(NCCCN1CCN(c2ccccc2F)CC1)C1CCCN(S(=O)(=O)c2cnc[nH]2)C1 (centres undefined)	x	-1.7	0.8	0.5	x	x	x	x
COc1cc2c(cc1NC(=O)c1ccc3c(c1)OCO3)oc1ccccc12	-8.2	-3.3	-0.1	98.5*	-3.4	0.3	119.5*	24.3*
O=c1oc2c(O)cccc2cc1-c1nc2ccccc2[nH]1	-4.3	13.2	0.1	x	-13.6	-8.8	x	x
Cc1ccc(C)c(OCCSc2nnc(-c3cccnc3)n2N)c1	-5.8	29.5	-0.2	94.3*	-15.6	0.5	66.2*	29.9*
CCc1cc(/C(Cc2ccc3ccccc3n2)=N\O)c(O)cc1O	6.5	0.8	0.0	88.5*	21.8	0.5	55.1*	x
